HP1b binding inh: HTS for Inhibitors of HP1-beta Chromodomain Interactions with Methylated Histone Tails. 390,000 compounds, 0.56% hits. Potency, µM (doses to about 114 µM), inactives show top-dose activity change, negative = inhibition, most hits filed as inhibitors. AID 540317, 2011. AlphaScreen HP1-beta / biotin-H3K9me3 peptide binding. Chromobox protein homolog 1 (Homo sapiens), P83916; note: potency is the fitted concentration of half-maximal effect; nearly all actives have a fitted effect of over 70% in size
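AlphaScreen: HP1-beta (50 nM) preformed 30 min with biotin-H3(1-18)K9me3 peptide (50 nM) in PBS pH 7.4, 0.01% Tween-20. Compound added for 30 min at RT, then streptavidin donor/nickel chelate acceptor beads (10 ug/mL) for 30 min.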
JMJD2A Tudor inh: qHTS Assay for Inhibitors of JMJD2A-Tudor Domain; AlphaScreen JMJD2A-Tudor / H3K4me3 peptide binding; 390,000 compounds, 4.4% hits; AID 504339, 2011; Lysine-specific demethylase 4A (Homo sapiens), O75164; Potency, µM (top dose mostly 114 µM), without a hit: top-dose activity change, negative = inhibition, most hits filed as inhibitors; note: potency is the fitted concentration of half-maximal effect; % is set by controls: 0 for no effect and ±100 for the full control effect; nearly all actives have a fitted effect of over 50% in size
Target sequence (O75164 whole entry, looked up, the tested form may be a part): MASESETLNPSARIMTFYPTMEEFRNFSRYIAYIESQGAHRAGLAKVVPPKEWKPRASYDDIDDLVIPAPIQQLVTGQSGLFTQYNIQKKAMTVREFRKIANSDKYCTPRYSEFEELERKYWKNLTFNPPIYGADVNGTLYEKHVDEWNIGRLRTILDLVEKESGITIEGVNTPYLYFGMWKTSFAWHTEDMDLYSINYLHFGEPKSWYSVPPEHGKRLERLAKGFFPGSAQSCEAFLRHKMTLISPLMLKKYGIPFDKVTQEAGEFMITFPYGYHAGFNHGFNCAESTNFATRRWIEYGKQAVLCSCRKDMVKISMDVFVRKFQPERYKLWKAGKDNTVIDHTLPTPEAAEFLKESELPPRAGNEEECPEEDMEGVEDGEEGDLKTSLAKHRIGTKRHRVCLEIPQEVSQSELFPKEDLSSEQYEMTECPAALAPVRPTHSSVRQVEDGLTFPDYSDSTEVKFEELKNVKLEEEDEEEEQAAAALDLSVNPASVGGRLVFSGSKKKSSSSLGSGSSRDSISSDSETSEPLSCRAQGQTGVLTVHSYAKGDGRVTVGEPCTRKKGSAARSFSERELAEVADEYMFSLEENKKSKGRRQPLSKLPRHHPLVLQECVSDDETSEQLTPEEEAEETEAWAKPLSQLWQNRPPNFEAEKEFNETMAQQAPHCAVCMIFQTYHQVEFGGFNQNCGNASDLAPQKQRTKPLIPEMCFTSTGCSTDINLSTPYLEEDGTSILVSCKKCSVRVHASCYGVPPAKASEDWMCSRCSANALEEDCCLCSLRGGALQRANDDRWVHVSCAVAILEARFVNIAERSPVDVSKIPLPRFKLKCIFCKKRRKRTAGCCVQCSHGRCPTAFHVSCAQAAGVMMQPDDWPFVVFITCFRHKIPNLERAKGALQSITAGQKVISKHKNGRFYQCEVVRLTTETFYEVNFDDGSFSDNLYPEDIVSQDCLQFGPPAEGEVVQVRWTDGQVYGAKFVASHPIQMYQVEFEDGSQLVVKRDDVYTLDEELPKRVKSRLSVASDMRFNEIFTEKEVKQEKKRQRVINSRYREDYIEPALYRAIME
PI5P4K alpha inh: qHTS for Inhibitors of phosphatidylinositol 5-phosphate 4-kinase (PI5P4K); Phosphatidylinositol 5-phosphate 4-kinase type-2 alpha (Homo sapiens), P48426; PI5P4Kalpha enzyme, ADP-Glo luminescence, 60 min; stronger effect = lower value; max response, %; 330,000 compounds, 1.2% hits; active = max response of -50% or lower; inconclusive = between -30% and -50%; inactive = -30% or higher; note: value at the top dose of about 77 µM; % is set by controls: 0 for no effect and ±100 for the full control effect
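Luminescence from ADP-Glo served as readout of PI5P4Kalpha activity in a qHTS format. Reaction: enzyme, substrate, compound, ATP at 5 microM final, 60 min at RT.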
BAZ2B block: qHTS Assay for Inhibitors of BAZ2B; Bromodomain adjacent to zinc finger domain protein 2B (Homo sapiens), Q9UIF8; AlphaScreen BAZ2B-H3K14Ac peptide displacement; Potency, µM (highest dose often 114 µM), for inactives: top-dose activity change, negative = inhibition, usual class: inhibitors; 360,000 compounds, 4.4% hits; AID 504333, 2011; note: potency is the fitted concentration of half-maximal effect; % is set by controls: 0 for no effect and ±100 for the full control effect; nearly all actives have a fitted effect of over 60% in size
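BAZ2B (50 nM) with biotin-H3(5-23)K14Ac peptide (50 nM) in PBS pH 7.4, 0.01% Tween-20, preformed 30 min, then compound 30 min at room temperature; top concentration 110uM. AlphaScreen streptavidin donor/nickel chelate acceptor beads (10 ug/mL final), 20 min dark, signal read.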
PLK1 PBD inh: qHTS for Inhibitors of PLK1-PDB (polo-like kinase 1 - polo-box domain): Primary Screen; Serine/threonine-protein kinase PLK1 (Homo sapiens), P53350; Plk1 PBD binding of FITC phosphopeptide, fluorescence polarization; Potency, µM, for inactives: max response, negative = inhibition, most hits filed as inhibitors; 360,000 compounds, 2.8% hits; AID 720504, 2013; note: potency is the fitted concentration of half-maximal effect; series mostly up to about 57 µM; % is set by controls: 0 for no effect and ±100 for the full control effect; nearly all actives have a fitted effect of over 65% in size
G9a inh: qHTS Assay for Inhibitors of Histone Lysine Methyltransferase G9a | Histone-lysine N-methyltransferase EHMT2 (Homo sapiens), Q96KQ7 | G9a H3K9 monomethylation, AlphaScreen, 2 h | Potency, µM (top dose mostly 102 µM), without a hit: at the highest dose activity, negative = inhibition, actives largely listed as inhibitors | 350,000 compounds, 8.8% hits; note: potency is the fitted concentration of half-maximal effect; % is set by controls: 0 for no effect and ±100 for the full control effect; nearly all actives have a fitted effect of over 75% in size
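AlphaScreen detection with an anti-monomethyl H3K9 antibody quantified product after a 2 h room-temperature reaction containing 500 nM biotinylated H3K9 peptide, 20 µM SAM and 20 nM enzyme, which had been preincubated 15 min with compound.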
Active calls of the source: *; ? = inconclusive; · = no result shown; [ ] = another dose, or the depositor's remark. Sampled rows, rich in hits. Any-hit rate of the full collection: about 12%. Unless noted, calls come from the whole dose curve; as a rule, active = well fitted curve in the direction sought with a large enough effect; inconclusive = small, poorly fitted or top-dose-only effect, or another doubt; inactive = no such curve, though single readings can be large; an effect the other way counts as inactive or inconclusive.

SMILES | HP1b binding inh | JMJD2A Tudor inh | PI5P4K alpha inh | BAZ2B block | PLK1 PBD inh | G9a inh
O=C(CSc1ccc(Br)cc1)N1CCN(C(=O)c2ccco2)CC1 | 45.9% | -8.1% | 1.0 | -6.2% | -17.2% | 44.7µM*
CC1=C(c2ccccc2)[N+](=O)C2(CCCCC2)N1[O-] | 3.1% | -13.8% | -2.6 | -13.2% | -6.8% | 50.1µM*
Cc1ccc(NC(=O)CSc2n[nH]c(-c3cccnc3)n2)cc1Cl | 9.6% | -21.4% | 0.6 | -8.5% | -8.2% | 18.1%[59 µM]
CCOc1ccc(NC(=O)C(CC)n2nc(-c3ccc(C)c(C)c3)ccc2=O)cc1 (stereo not drawn) | 14.0% | -13.6% | · | -5.6% | · | -29.8%[59 µM]
COc1ccc(C2NCCc3c2[nH]c2ccccc32)cc1CSc1nc2ccccc2s1 (stereo not drawn) | ? | 25.1µM* | ? | 44.7µM* | ? | 8.91µM*
O=C(O)c1ccc(NC(=S)NC(=O)c2ccc3ccccc3c2)cc1 | -1.6% | ? | -25.2 | 8.0% | ? | ·
Cc1ccn2c(NCc3ccc4c(c3)OCO4)c(-c3ccc(O)cc3)nc2c1 | 14.1% | -2.2% | · | 2.8% | -9.0% | 11.1%[59 µM]
O=C1C2=C(Nc3ccccc3SC2c2ccccc2C(F)(F)F)c2ccccc21 (stereo not drawn) | ? | 22.4µM* | · | ? | · | 11.2µM*
Cc1ccc(NC(=O)N/C=C/c2ccco2)c(C)c1 | 1.5% | ? | · | -34.7% | -12.7% | ?
COc1ccc(-c2nsc(NC(=O)c3cccc(OC)c3)n2)cc1 | 41.7% | -12.9% | · | -3.3% | · | 4.8%[59 µM]
Nc1ccc(N2CCCCC2)c(S(=O)(=O)Nc2ccc(Cl)cc2)c1 | -5.1% | ? | -1.2 | ? | -12.0% | ?
Cc1c(Cl)cccc1NC(=O)Nc1c(C)n(C)n(-c2ccccc2)c1=O | 38.4% | -2.1% | 8.6 | -1.4% | -3.6% | 79.4µM*
O=C1C2CCCN2C(=O)N1CCCN1CCN(c2cccc(Cl)c2)CC1 (stereo not drawn) | 32.5% | -12.8% | 3.1 | 1.2% | -3.7% | 14.9%[59 µM]
CSc1ncc(Cl)c(C(=O)N(Cc2ccc(N(C)C)cc2)Cc2ccco2)n1 | ? | 22.4µM* | · | 17.8µM* | · | 12.6µM*
Fc1ccc2[nH]c3c(c2c1)CN(C(=S)NCc1ccccc1)CC3 | -18.5% | ? | 1.0 | 56.2µM* | -21.3% | ·
CCOc1ccc(C(c2c(O)nc(SC)[nH]c2=O)c2c(O)nc(SC)[nH]c2=O)cc1 | 32.2% | -20.8% | ? | · | 23.8µM* | ·
CCCn1c(N)c(C(=O)CSc2nncs2)c(=O)[nH]c1=O | 49.6% | -5.2% | 1.1 | 8.6% | -1.4% | -11.3%[59 µM]
O=C(Nc1ccccc1N1CCOCC1)c1ccc([N+](=O)[O-])o1 | 5.2% | -15.1% | 0.3 | -15.7% | -4.9% | 59.1%
Cc1ccc(CCNC(=O)CCCn2nc(C)c3c(C)n(-c4ccc(C)cc4)nc3c2=O)cc1 | 41.9% | -18.8% | 4.2 | -29.0% | -2.8% | -11.6%
CC(=O)C1=C(O)C(=O)N(c2ccc(S(N)(=O)=O)cc2)C1c1cccc([N+](=O)[O-])c1 (stereo not drawn) | 20.2% | -16.2%[11.4 µM] | -10.5 | -25.9% | 26.7µM* | 50.1µM*
Cc1ccc(-n2c(-c3c(-c4ccccc4)noc3C)n[nH]c2=S)cc1 | 12.4% | -23.0% | · | -23.4% | -9.9% | 0.562µM*
O=C(N/N=C/c1ccc([N+](=O)[O-])o1)c1cc2c(ccc3ccccc32)o1 | -9.6% | ? | -23.5 | 56.2µM* | 15µM* | ·
COc1ccc(C2=Nn3c(nnc3-c3cc(OC)cc(OC)c3)SC2)cc1 | · | -23.4% | · | · | · | ·
CC(=O)c1cccc(CN2CCCC(C(=O)Nc3ccc(-c4ccco4)cc3)C2)c1 (stereo not drawn) | 17.8µM* | ? | -17.5 | 39.8µM* | -8.3% | 10µM*
c1ccc(SCCCCNC2CCCC2)cc1 | -18.0%[57 µM] | 3.16µM* | 1.0 | 56.2µM* | ? | 8.91µM*
SMILES | HP1b binding inh | JMJD2A Tudor inh | PI5P4K alpha inh | BAZ2B block | PLK1 PBD inh | G9a inh
CCNC(=S)Nc1ccc(N2CCCCC2)cc1 | ? | -29.6%[57.1 µM] | 3.8 | 35.5µM* | ? | 31.6µM*
Cc1ccc(NC(=S)N2CCC(NC(=O)c3ccco3)CC2)cc1C | 12.0% | -22.8% | -4.3 | -14.5% | -14.4% | -7.4%
COc1ccc(OC)c(CCNC(=O)CCc2cn(Cc3cc(C)ccc3C)c3ccccc23)c1 | 5.9% | ? | · | ? | · | ?
COc1ncnc2c1ncn2CCCN(C)CCc1ccccn1 | · | · | -13.4 | · | -4.6% | ·
c1ccc(N=NC2=NN(c3ccccc3)CS2)cc1 | · | · | 0.4 | · | 3.9% | ·
Cc1cccc(OCCCCN2CCNCC2)c1 | -11.2% | -25.0% | -0.2 | · | 3.3% | ·
CC(c1ccc(O)cc1)(c1ccc(O)cc1)c1ccc(CCBr)cc1 | 4.2% | -33.3% | 0.0 | ? | -3.4% | 79.4µM*
COc1cccc(-c2nc(-c3ccccc3)c3ccc(Cl)cc3n2)c1 | · | · | 7.7 | · | -0.9% | ·
Cc1ccc(C2(O)CN(c3ccccc3)C3=[N+]2CCS3)cc1 (stereo not drawn) | 36.0% | -28.4% | 6.6 | ? | 2.3% | 5.6%
COc1ccc(NCc2cc(=O)[nH]c3ccccc23)cc1 | -12.8% | ? | -0.3 | 79.4µM* | -1.1% | ?
CCN(CC)CCOc1ccc(/C(=C(/Cl)c2ccccc2)c2ccccc2)cc1 | ? | 56.2µM* | 2.1 | ? | -13.5% | ·
COc1ccc(N2C(=O)[C@@H]3[C@H](C2=O)[C@H]2C=CC=NN2[C@@H]3C(=O)Nc2ccc(Cl)cc2)cc1 | -5.9% | ? | -21.2 | -32.6% | -13.1% | 7.08µM*
CCC1=NN(C(=O)c2cccc(Br)c2)C(O)(c2ccc(Br)cc2)C1 (stereo not drawn) | 1.8% | ? | 4.7 | 39.8µM* | -6.9% | 25.5%[59 µM]
COC(=O)[C@@]1(Cc2ccc(F)cc2)[C@H]2c3cc(C(=O)N4CCCC4)n(CCc4ccccn4)c3C[C@H]2CN1C(=O)c1ccccc1 | 9.7% | ? | -4.4 | ? | 21.2µM* | ?
Cc1ccccc1NC(=O)NC1(C(=O)N2CCOCC2)CCCCC1 | 34.2% | -5.5% | -1.2 | 4.6% | 3.7% | 7.4%
N#CCSc1nc2sccc2c(=O)n1-c1ccccc1 | 0.2% | -11.7% | -69.7* | 1.1% | -5.3% | ?
O=CN1CCCN(C(=O)CC2C(=O)NCCN2Cc2cccc(Oc3ccccc3)c2)CC1 (stereo not drawn) | 46.6% | -16.9% | 1.3 | -35.9% | -12.7% | 44.7µM*
O=C(NCc1ccco1)C1CC(=O)N(c2ccc(Cl)cc2)C1 (stereo not drawn) | 23.8% | -16.2% | 2.4 | · | -8.1% | -44.8%
